A selection: hits, their analogues and other compounds. The true share with any hit is near 3%.
TSHR ag = qHTS Assay for Agonists of the Thyroid Stimulating Hormone Receptor; Thyrotropin receptor (Homo sapiens), P16473; HEK293-CNG-TSHR cells (CNG channel as cAMP sensor), membrane potential dye, cAMP; Potency, µM (top dose mostly 57.1 µM), actives largely listed as activators; hit rate 0.48% among 73,000; active = well fitted activation curve with a large enough effect in the main read-out, with a control signal flat, not every such curve was filed as active; inconclusive = small, poorly fitted or top-dose-only effect, or a change in a side signal; inactive = no such curve, though single readings can be large or run the other way; reference of the percent scale not stated here;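 also: the control signal comes from parental cells without the receptor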
Target sequence (P16473 whole entry, looked up): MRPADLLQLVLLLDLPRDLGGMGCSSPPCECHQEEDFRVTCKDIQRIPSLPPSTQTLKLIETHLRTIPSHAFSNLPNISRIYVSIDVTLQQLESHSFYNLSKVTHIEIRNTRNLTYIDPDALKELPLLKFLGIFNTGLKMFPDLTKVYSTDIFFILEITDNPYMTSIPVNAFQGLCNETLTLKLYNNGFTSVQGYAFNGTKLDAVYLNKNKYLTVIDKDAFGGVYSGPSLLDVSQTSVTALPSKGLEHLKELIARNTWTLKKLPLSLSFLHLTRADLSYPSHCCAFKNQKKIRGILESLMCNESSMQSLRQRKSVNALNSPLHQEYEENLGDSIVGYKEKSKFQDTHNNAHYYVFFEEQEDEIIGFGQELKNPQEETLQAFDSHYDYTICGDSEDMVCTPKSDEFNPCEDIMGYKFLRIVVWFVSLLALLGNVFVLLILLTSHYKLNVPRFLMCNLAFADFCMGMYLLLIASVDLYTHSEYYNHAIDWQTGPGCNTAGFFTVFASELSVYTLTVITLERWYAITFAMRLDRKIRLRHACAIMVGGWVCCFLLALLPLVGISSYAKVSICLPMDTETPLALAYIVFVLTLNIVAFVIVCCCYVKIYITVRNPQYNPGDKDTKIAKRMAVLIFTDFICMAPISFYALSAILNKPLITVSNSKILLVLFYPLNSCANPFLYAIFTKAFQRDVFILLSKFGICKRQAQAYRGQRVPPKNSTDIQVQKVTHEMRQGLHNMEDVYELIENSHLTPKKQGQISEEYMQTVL
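HEK 293 cells stably expressing TSHR and a cAMP-gated CNG channel; parental CNG-only cells as counterscreen. Cells preloaded 60 min with membrane potential dye plus 100 uM RO 20-1724, then compound 30 min; fluorescence read at 590 nm.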
HBB splicing = qHTS Assay for Modulators of Hemoglobin Beta Chain Splicing. Potency, µM (doses to about 46.1 µM), hits mostly activators. HBB splicing reporter cell assay, activation; EGFP reporter with mutant IVS2-654 intron; response scale: normalised to 500 nM splice-correcting PNA. hit rate 0.06% among 65,000
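HeLa cells stably expressing EGFP interrupted by mutant beta-globin intron 2 (IVS2-654), 500/well in 2% FCS. Treated with compound for 2 days at 37C. Splicing correction scored as total well GFP intensity (488 nm excitation, 500-520 nm emission); 500 nM antisense PNA served as control.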
HEK293 cAMP ctrl = qHTS Assay for Agonists of the Thyroid Stimulating Hormone Receptor: Activators of Intracellular cAMP Concentrations in Parental HEK 293; parental HEK293 CNG cAMP sensor, membrane potential fluorescence; Potency, µM (top dose mostly 57.1 µM), actives largely listed as activators; hit rate 2.5% among 73,000; also: nearly all actives have a fitted effect of over 55% in size
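Counterscreen for endogenous-receptor signalling: CNG-channel HEK 293 cells report cAMP rise by membrane depolarization. After 60 min dye equilibration with 100 uM RO 20-1724, compounds incubated 30 min before bottom-read fluorescence at 590 nm.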
UbGFP stabilizer = Ubiquitin-GFP Assay | AID 526, 2006 | 67,000 tested, under 10 active | Potency, µM (titrated, usually from 45.9 µM), hits mostly activators | Ubiquitin-GFP reporter cells, proteasome inhibition, GFP fluorescence; response scale: untreated = 0%, 10 µM MG-132 = 100%; active = well fitted activation curve with a large enough effect, not every such curve was filed as active; inconclusive = small, poorly fitted or top-dose-only effect, or another doubt; inactive = no such curve, though single readings can be large or run the other way
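Reporter cells (U2OS, ubiquitin-G76V-GFP fusion) are plated overnight, then treated 4 hr at 37 °C with compound titrations from 46 uM down to 2.9 nM. Activity is scaled against untreated cells and 10 uM MG-132.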
GFP derepression = qHTS Assay for Epigenetic Modulators | mouse C127i GFP locus derepression, cytometry, 30 h | Potency, µM (titrated, usually from 46.1 µM) | hit rate 0.09% among 68,000
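Locus derepression in mouse mammary C127i cells whose integrated CMV-GFP reporter is normally silent; GFP expression after 30 h compound treatment was quantified by counting fluorescent cells.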
HEK293 cAMP cnt = Confirmation Concentration-Response Assay for Agonists of the Thyroid Stimulating Hormone Receptor: Activators of Intracellular cAMP Concentrations in Parental HEK 293. activity change, negative = inhibition, % at 32.9 µM. 150 tested, under 10 active. parental HEK293 CNG biosensor, cAMP membrane potential fluorescence. shares compounds with TSHR ag
Each line names hits and unclear results; the compound was inactive in the other large screens (follow-up assays come after a bar, where shown). Unless noted, calls follow the shape of the dose curve; as a rule, active = well fitted curve in the direction sought with a large enough effect; inconclusive = small, poorly fitted or top-dose-only effect, or another doubt; inactive = no such curve, though single readings can be large; an effect the other way counts as inactive or inconclusive.

Cc1ccc(Cl)cc1N1CCN(C(c2cccnc2)c2nnnn2C2CCCCC2)CC1 (stereo not given)	none
CC1(C)CC2CC(C)(CN2C(=O)COC(=O)c2ccc(Cl)cc2N)C1 (stereo not given)	TSHR ag inconclusive, HEK293 cAMP ctrl 25µM
O=C1C2C3C=CC(C2C(=O)N1CN1CCOCC1)C1C2C(=O)N(CN4CCOCC4)C(=O)C2C31 (stereo not given)	none
COc1ccccc1-c1nc(NCc2ccccc2)c2ccccc2n1	TSHR ag inconclusive, HEK293 cAMP ctrl inconclusive
COc1ccc(Br)cc1CNC(=O)C1CCN(S(=O)(=O)N2CCCCC2)CC1	none | HEK293 cAMP cnt inactive
CCCC[C@@H]1CN2[C@H](c3ccc(Br)cc3)[C@H](C)CC[C@H]2C(=O)O1	TSHR ag inconclusive, HEK293 cAMP ctrl inconclusive (no result: UbGFP stabilizer, GFP derepression)
CC(C)COc1ccc(C(=O)N(Cc2ccco2)C2CCS(=O)(=O)C2)cc1 (stereo not given)	none (no result: TSHR ag, UbGFP stabilizer)
Cc1ccccc1N1CCN(c2ncnc3c2cnn3Cc2ccc(Cl)cc2)CC1	none (no result: TSHR ag) | HEK293 cAMP cnt inconclusive
Cc1ccccc1NC(=O)N1C2CCCC1CC(NC(=O)C1CC1)C2 (stereo not given)	none (no result: HBB splicing) | HEK293 cAMP cnt inactive
CCNc1ncc2nc(-c3cc(F)cc(F)c3)c(=O)n(C3CC3)c2n1	none
O=c1cc(CSc2nnc(-c3ccccc3)o2)c2ccccc2[nH]1	none (no result: GFP derepression)
O=C(CN(Cc1cccs1)C(=O)CN1C(=O)COc2ccccc21)NCc1ccco1	TSHR ag inconclusive, HEK293 cAMP ctrl 15.8µM (no result: HBB splicing)
CCCCn1c(NC(=O)c2ccccc2)nc2ccccc21	TSHR ag inconclusive, HEK293 cAMP ctrl 31.6µM
Cc1cc(C)n(S(=O)(=O)c2cc(C(=O)O)c(Cl)cc2Cl)n1	TSHR ag 15.8µM | HEK293 cAMP cnt inactive
CC1=C(C(=O)OCc2ccccc2)C(C2CCCCC2)NC(=O)N1CCCCCC(=O)O (stereo not given)	TSHR ag inconclusive, HEK293 cAMP ctrl inconclusive (no result: UbGFP stabilizer, GFP derepression)
COc1ccc(OCC(=O)N2CC3(C)CC2CC(C)(C)C3)cc1 (stereo not given)	TSHR ag inconclusive
Cc1ccc(Cl)cc1N1CCN(C(c2ccc(C#N)cc2)c2nnnn2C2CCCC2)CC1 (stereo not given)	TSHR ag inconclusive, HEK293 cAMP ctrl 1.3µM (no result: HBB splicing)
Cc1nc2ccc(Br)cn2c(=O)c1Cl	none | HEK293 cAMP cnt inactive
C=C(C)Cn1c(-c2ccccc2)nc2ccccc21	TSHR ag 3.16µM | HEK293 cAMP cnt inconclusive
COc1ccc(-c2nc(C#N)c(N3CCN(c4ccccc4)CC3)o2)cc1	none (no result: TSHR ag)
CCCCCOc1ccc(C(=O)N(Cc2ccco2)C2CCS(=O)(=O)C2)cc1 (stereo not given)	TSHR ag inconclusive, HEK293 cAMP ctrl 25µM (no result: UbGFP stabilizer)
COc1ccc(OC)c(CNC(=O)C2CCN(S(=O)(=O)N3CCCC3)CC2)c1	none
c1ccc(-c2noc(CSc3nnnn3-c3ccccc3)n2)cc1	TSHR ag inconclusive, HEK293 cAMP ctrl inconclusive
CCOC(=O)c1c(C)noc1CP(=O)(c1ccccc1)c1ccccc1	TSHR ag inconclusive, HEK293 cAMP ctrl 12.6µM
N=C1N=C(N)c2cc3ccccc3cc21	HBB splicing inconclusive (no result: UbGFP stabilizer, GFP derepression)
CN1C(=O)C2C=CC1C1C(=O)N(c3ccccc3)C(=O)C21 (stereo not given)	none | HEK293 cAMP cnt inactive
Cn1cccc1Cc1nnc(SCC(=O)NCC2CCCO2)n1CCc1ccccc1 (stereo not given)	none
c1ccc(CNc2nc(-c3cccnc3)nc3ccccc23)cc1	TSHR ag inconclusive, HEK293 cAMP ctrl inconclusive
O=C(COC(=O)CCCc1c[nH]c2ccccc12)Nc1ccc2c(c1)OCO2	none
COc1ccccc1NC(=O)CSc1nnc(Cc2cccn2C)n1CCc1ccccc1	TSHR ag inconclusive, HEK293 cAMP ctrl 20µM
O=C(COC(=O)C1c2ccccc2Oc2ccccc21)Nc1ccc2c(c1)OCO2	TSHR ag 25.1µM | HEK293 cAMP cnt inactive
CO/N=C(\C)CCN1CCCc2nc(C)c(C)cc21	none (no result: UbGFP stabilizer, GFP derepression)
O=C(CCN1C(=O)COc2ccccc21)NCc1ccco1	none (no result: TSHR ag)

Bioassay records from PubChem.
